Results reported in PubChem BioAssay (NCI).
This is part of a sample that, as a whole, favours compounds with a hit. Of some 83,000 tested, about 20% had one in any assay.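 Cell lines were cultured in 96-well plates, exposed to a single compound concentration, and assessed for percent growth 48 hours later.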 The source made the active and inactive calls. How the source made its calls: active means growth percent below 10; inactive means the rest.

These molecules were tested on MDA-MB-468 breast (assay: NCI-60 one-dose screen, 48 h (100 = growth as untreated, 0 = no growth, -100 = all killed)). Details: 10 µM unless noted.

SMILES	growth
COc1ccc2[nH]c(=O)c(/C=C/C(=O)c3ccc(Nc4nccc(-c5ccc6ccccc6c5)n4)cc3)cc2c1	103% (inactive)
Cc1cc(Nc2nc(-c3ccncc3)nc3ccccc23)n[nH]1	84.2% (inactive)
OCc1ccc(N2CCc3cccc(F)c3C2)cc1Cl	-49.9% [0.1 µM] (active)
C=C(c1ccc(OC)c(/C=C/C(=O)c2cc(OC)c(OC)c(OC)c2)c1)c1cc(OC)c(OC)c(OC)c1	-8.58% (active)
CCCCCCCC(=O)SCC/C=C/[C@@H]1CC(=O)NCc2nc(co2)C2=N[C@@](C)(CS2)C(=O)N[C@@H](C(C)C)C(=O)O1	-0.758% (active)
ClC1C2CC(c3ccccc32)C1Cl (configuration not stated)	104% (inactive)
CN([N-]C(=O)CC(=O)[N-]N(C)C(=S)c1ccccc1)C(=S)c1ccccc1.[Cu+2]	-58% (active)
CC(C)c1ccc(/C=N/N=C(N)N)cc1	35.3% (inactive)
COc1cc(-c2cc(-c3nc4cc(Cl)c(Cl)cc4[nH]3)[nH]n2)cc(OC)c1OC	51.7% (inactive)
c1ccc(-c2n(Cc3ccc4ccccc4c3)c3ccccc3[n+]2Cc2ccc3ccccc3c2)cc1	-35.4% (active)
O=C(c1ccccc1)N(C(=S)NCCc1ccc(Cl)cc1)c1ccc(Cl)cc1	16.7% (inactive)
O=C(Nc1ccc(Oc2ccc(Nc3nc4ccccc4s3)cc2)cc1)Nc1ccc(Cl)c(Cl)c1	8.01% (active)
O=[N+]([O-])c1ccc(N2CCN=N2)cc1	93.9% (inactive)
CCCC1Cc2cc(-n3nc(C)c4c3CC(C)(C)CC4=O)cc(NC3CCC(O)CC3)c2C(=O)N1 (configuration not stated)	-8.54% (active)
COc1cnc2c(c1)C(=O)c1c-2n(CCCN2CCNCC2)c(=O)c2cc(Cl)ccc12	65.8% (inactive)
C1=C\COCc2cc(ccc2OCCN2CCCC2)Nc2nccc(n2)-c2cccc(c2)COC/1	-53.7% (active)
O=S(=O)(c1ccc(NC(=S)NCc2cccnc2)cc1)N1CCCCC1	72.3% (inactive)
CN1CCN(c2ccc3nc(-c4cc(C(C)(C)C)c(O)c(C(C)(C)C)c4)[nH]c3c2)CC1	65.4% (inactive)
CCOc1ccc(NC(=O)Nc2ccc(OCC)cc2)cc1	106% (inactive)

SMILES	growth
CCOC(=O)C1=CSC2=NC3=C(CCC/C3=C\c3cc(OC)c(OC)c(OC)c3)C(c3cc(OC)c(OC)c(OC)c3)N12 (configuration not stated)	33.8% (inactive)
CCOC(=O)c1cn2ncnc(Oc3ccc(NC(=O)NCCN4CCOCC4)c(Cl)c3)c2c1C	85.1% (inactive)
C=C1C(=O)O[C@H]2[C@H]1CC/C(COC(=O)NCc1ccc(Cn3c(=O)sn(-c4ccc(I)cc4)c3=O)cc1)=C\CC[C@@]1(C)O[C@@H]21	29.6% (inactive)
O=C(Nc1cccc(Cl)c1)Nc1cc(C(F)(F)F)ccc1Cl	1.29% (active)
COC(=O)c1c2c(c[n+]([O-])c1C)C(=O)C=C(NCc1ccccc1)C2=O	-74.9% (active)
COc1ccc(S(=O)(=O)NCCCNc2nccc(-n3ccc4cccnc43)n2)cc1	76.2% (inactive)
Cc1ccc(-c2nn(CC(=O)N3CCOCC3)c(N)c2C#N)cc1	104% (inactive)
C[C@@H](Nc1ncnc2ccc(-c3cnc(Cl)c(NS(C)(=O)=O)c3)cc12)c1ccccc1	30.8% (inactive)
COc1ccc(/C(C)=C(\c2ccc(Cl)cc2)c2ccc(OCCN(C)C)cc2)cc1F	66.2% (inactive)
C#CC[C@@H]1C[C@]2(C)[C@H]3CC[C@@H]4[C@H]5C(C(=C)C)CC[C@]5(C(=O)NCCN(CCN)CCN)CC[C@@]4(C)[C@]3(C)CC[C@H]2C(C)(C)[C@H]1OC(C)=O (some centres not stated)	-25.4% (active)
O=C(CCc1nnc(Cn2cnc3nc[nH]c3c2=O)o1)c1nc2ncccc2[nH]1	102% (inactive)
CCCCCCCCCCCCCCCC1=NCCN1	-32.9% (active)
COc1ccc(C2CC(c3ccc4ccccc4c3)=NN2/C=C2\SC(=S)N(NC(=O)Cc3ccccc3Nc3c(Cl)cccc3Cl)C2=O)cc1 (configuration not stated)	7.11% (active)
NC(CSC(c1ccccc1)(c1ccccc1)c1ccccc1)C(=O)O (configuration not stated)	32.7% (inactive)
CCOC(=O)C(C#N)C1CCCCC1 (configuration not stated)	124% (inactive)
Clc1cc(Cl)cc(N2N=C(c3cccc(Nc4ccncc4)c3)CC2c2ccccc2)c1 (configuration not stated)	37.9% (inactive)
CN(C)c1ccc(/C=C(\C#N)c2cc3ccccc3n2C)cc1	31.8% (inactive)
COc1ccc(C2OC(N)=C(O)C2=O)cc1OC (configuration not stated)	109% (inactive)
